Screens (PubChem BioAssay)
Most compounds without a hit are left out; they make up all but 2.6% or so of the library.
FH mod: Identification of activators of human fumarate hydratase by quantitative high-throughput screening. FH coupled MDH/diaphorase resazurin fluorescence, 15 min. 54,000 tested, 0.22% active. Potency, µM (highest dose often 79.9 µM), without a hit: at the top dose activity change, negative = inhibition, actives largely listed as inhibitors. AID 1347055, 2019. Fumarate hydratase, mitochondrial (Homo sapiens), P07954; further: potency means the concentration at half of the fitted maximal effect; on the % scale 0 is the no-effect control and ±100 the full control effect; the screen sought activators but most active calls are inhibition curves; nearly all actives have a fitted effect of over 45% in size
Target sequence (P07954 whole entry, looked up): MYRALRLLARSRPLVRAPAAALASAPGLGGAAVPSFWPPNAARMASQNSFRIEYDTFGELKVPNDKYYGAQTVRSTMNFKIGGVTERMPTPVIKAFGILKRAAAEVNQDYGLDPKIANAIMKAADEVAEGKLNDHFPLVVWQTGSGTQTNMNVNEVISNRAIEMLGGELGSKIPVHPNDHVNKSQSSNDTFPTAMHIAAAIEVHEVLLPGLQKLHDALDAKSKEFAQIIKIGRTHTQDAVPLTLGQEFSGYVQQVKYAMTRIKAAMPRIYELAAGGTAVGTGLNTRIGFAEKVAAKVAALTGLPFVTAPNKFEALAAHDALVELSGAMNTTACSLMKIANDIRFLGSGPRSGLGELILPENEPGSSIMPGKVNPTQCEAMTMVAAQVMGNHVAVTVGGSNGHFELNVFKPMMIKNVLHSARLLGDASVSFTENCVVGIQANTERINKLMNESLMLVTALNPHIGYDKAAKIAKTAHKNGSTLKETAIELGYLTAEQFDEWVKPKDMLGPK
GPR32 ag: GPR32 (DRV1) agonism, beta-arrestin recruitment | O75388 | activation, % at 76.9 µM | CHO-K1 GPR32 beta-arrestin PathHunter luminescence, 90 min; zero percent set by DMSO-only wells | AID 1346428 | 48,000 tested, 2.5% active;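 active means activation of at least 60% and not above a set upper limit, about 1 call in 100 departs from these limits; inconclusive means activation of 40% to 60%, or above that upper limit; inactive means activation under 40%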; further: 0% is about no effect
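Engineered CHO-K1 line co-expressing GPR32-ProLink and EA-beta-arrestin. Compound treatment lasted 90 min at 37 °C. Luminescence was recorded after 1 h with substrate at ambient temperature, relative to DMSO basal wells.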
GALK inhibitor: inhibitors of human galactokinase (GALK). Potency, µM (highest dose often 57.5 µM), for the others: top-dose activity, negative = inhibition, usual class: inhibitors. 44,000 tested, under 10 active. P51570. recombinant GALK, Kinase-Glo ATP luminescence, 1 h;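 further: plate controls were full GALK reaction for no effect and reaction lacking GALK for full effect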
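Human GALK (5 nM) was incubated with 35 uM ATP and 100 uM galactose in 20 mM HEPES pH 8.0 with MgCl2, NaCl, DTT and BSA for 1 h at room temperature. Remaining ATP was measured by Kinase-Glo Plus luminescence.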
B2AR arrestin ag: beta-arrestin recruitment by human beta2-adrenergic receptor ligands; Potency, µM (doses to about 46.1 µM), hits mostly activators; 44,000 tested, under 10 active; P07550; HTLA Tango cells, beta-arrestin recruitment, luciferase luminescence, 18 h;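 further: potency means the concentration at half of the fitted maximal effect; 0% = DMSO and full agonism = EC100 isoproterenol or metaproterenol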
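Ligand-induced beta-arrestin recruitment to recombinant beta2-AR is measured via a tTA-driven luciferase reporter in Tango cells after 18 hr compound exposure at 37 degrees C. Concentrations span up to 46 microM.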
PTAP-TSG101 blk: blocks PTAP binding to human TSG101, validation. Fluorescence polarization, FITC-PTAP peptide/Tsg101, 20 min. Potency, µM (doses to about 115 µM), usual class: inhibitors. 44,000 tested, under 10 active; further: potency means the concentration at half of the fitted maximal effect; 0% is about no effect
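Read-out is FITC fluorescence polarization. Compounds were added to Tsg101 binding domain (10 uM final), then FITC-PTAP peptide (50 nM final), 20 min at r.t. Total S+P intensity flags fluorescent compounds.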
GALC G270D up: enhancers of human galactocerebrosidase G270D mutant activity in cells; 145M-Twi-hGALC-G270D cells (Twitcher mouse brain line with human GALC G270D), HMU-beta-Gal fluorescence, 48 h; 45,000 tested, 0.1% active; Potency, µM (highest dose often 57.5 µM), actives largely listed as activators; P54803; further: potency means the concentration at half of the fitted maximal effect; 0% is about no effect; nearly all actives have a fitted effect of over 65% in size
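Brain-derived Twitcher mouse 145M-Twi cells stably expressing human GALC-G270D or wild-type GALC, treated live, then residual GALC activity read by fluorescence of HMU-b-Gal substrate (0.1 mM final) in citrate-phosphate buffer pH 5.2 with sodium taurocholate. Signal increase indicates enhancement.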
* hit, by the source's call; i = inactive; ? = inconclusive; · = no result shown; ! = a repeat was not active; [ ] = remark or other dose. Unless noted, the call rests on the fitted dose curve; in most records, active means well fitted curve in the direction sought with a large enough effect; inconclusive means small, poorly fitted or top-dose-only effect, or another doubt; inactive means no such curve, though single readings can be large; an effect the other way counts as inactive or inconclusive.

SMILES	FH mod	GPR32 ag	GALK inhibitor	B2AR arrestin ag	PTAP-TSG101 blk	GALC G270D up
Cc1cccc(CS(=O)(=O)c2ncc(Cl)c(C(=O)Nc3nc4ccc(F)cc4s3)n2)c1	13%	10	0%	i	i	i
Cc1cccc(-c2nc(CCNC(=O)Cc3ccc(F)cc3)cs2)c1	-4%	-16	0%	i	i	i
CCC(C)NC(=O)c1ccc2c(c1)sc1nc(-c3ccc(OC)cc3)cn12 (centres undefined)	-3%	81*	0%	i	i	i
COc1c2cc(c(O)c1OC)-c1cc(ccc1O)CCC(O)CCCC2 (centres undefined)	6%[53.3 µM]	·	·	·	·	·
Cc1ccc(O)c(NC(=O)CCSc2nc(-c3ccco3)cc(C(F)(F)F)n2)c1	0%	74*	2%	i	i	i
O=C(Nc1ccc2nc(SCCOc3ccccc3)sc2c1)c1cccs1	-8%	-3	-11%	i	i	i
COc1ccc(Nc2ncnc3c2nc2n3CCCC2)cc1Cl	-3%	8	-9%	i	i	i
CN(C)CCN(Cc1ccccc1)C(=O)c1cc(-c2ccc(F)cc2)n2nc(C(C)(C)C)cc2n1	-18%	·	·	·	·	·
CCc1ccc(NC(=O)Cn2nnc(-c3ccccc3N)n2)cc1	13%	62*	4%	i	i	i
Cc1ccc([N+](=O)[O-])cc1S(=O)(=O)N(C)/N=C/c1cnc2ccc(Br)cn12	-15%	·	·	·	·	·
CCOc1ccc(NC(=O)Cn2nnc(C(=O)NCCc3ccccc3)c2N)cc1	-7%	88*	0%	i	i	i
COc1ccc(Nc2cc(C(=O)NCCCN(C)Cc3ccccc3)c3ccccc3n2)cc1	-20%	-33	0%	i	i	i
CC(c1ncncc1F)C(O)(Cn1cncn1)c1ccc(F)cc1F (centres undefined)	1%	·	·	·	·	·
C[C@@H]1O[C@@H](O[C@H]2[C@H](O[C@H]3[C@H](O[C@H]4CC[C@@]5(C)C(CC[C@]6(C)C5CC=C5[C@@H]7CC(C)(C)CC(=O)[C@]7(C)CC[C@]56C)[C@@]4(C)CO)O[C@H](C(=O)O)[C@@H](O)[C@@H]3O)O[C@H](CO)[C@H](O)[C@@H]2O)[C@H](O)[C@H](O)[C@H]1O (some centres undefined)	3%[20.6 µM]	·	·	·	·	·
O=C(Nc1ccc(Br)cc1)c1cccc(C(=O)Nc2ccc(Br)cc2)c1	0%	71*	0%	i	i	i
CC(=O)N1c2ccc(S(=O)(=O)NCCC(=O)Nc3ccc(Br)c(C)c3)cc2CC1C (centres undefined)	-15%	69*	3%	i	i	i
O=C(Nc1nc(-c2ccc(Br)cc2)ns1)c1ccccc1F	0%	60*	-6%	i	i	i
CCCCCCCCCCCCCCCCCCN(CCCCCCCCCCCCCCCCCC)CCCN(CCO)CCO	-15%[53.3 µM]	·	·	·	·	·
Cc1ccc(NC(=O)Nc2ccc3nc(N4CCN(C)CC4)cc(C)c3c2)cc1F	0%	94*	2%	i	i	i
Nc1nc(Nc2ccccc2)nc2c1ncn2[C@@H]1O[C@H](CO)C(O)[C@H]1O (some centres undefined)	-4%[53.3 µM]	·	·	·	·	·
COc1ccc(Cn2c(C(=O)O)c(CNC3CCCC3)c3ccc(OC)cc32)cc1	-18%	20	1%	i	i	i
O=C(NCC(c1cccs1)S(=O)(=O)c1cccs1)c1ccc(F)c(F)c1 (centres undefined)	-4%	95*	1%	i	i	i
Cc1cc(C)c(NS(=O)(=O)c2ccc3c(c2)NC(=O)CCS3)c(C)c1	-24%	83*	1%	i	i	i
Cc1cc(C)cc(NC(=O)c2cccc(C(=O)Nc3cc(C)cc(C)c3)c2)c1	·	-1	-5%	i	i	·
CCOCCCNc1ncnc2c1cnn2-c1ccc(C)c(C)c1	-5%	89*	-2%	i	i	i
SMILES	FH mod	GPR32 ag	GALK inhibitor	B2AR arrestin ag	PTAP-TSG101 blk	GALC G270D up
COc1ccc(NC(=O)c2sc3nc4c(cc3c2N)CN(C(C)C)CC4)c(OC)c1	-8%	81*	0%	i	i	i
Cc1cc(C)cc(NC(=O)Cc2ccc(OC(C)(C)C(=O)O)cc2)c1	-6%	·	·	·	·	·
CC(C)Oc1cccc(NC(=O)C2CCN(S(=O)(=O)Cc3ccccc3)CC2)c1	·	-3	3%	i	i	·
Cc1ccc(NC(=O)Cn2nc(C(F)(F)F)c3c2CCCC3)cc1	2%	77*	2%	i	i	i
Cc1ccc(-n2ncc3c(NC(C)c4ccccc4)ncnc32)cc1 (centres undefined)	-14%	?	-2%	i	i	i
CN(C)CCN(Cc1ccc(-c2ccc(CNCCc3ccccc3)cc2)cc1)C(=O)CCC1CCCC1	-6%	·	·	·	·	·
CCC(=O)Nc1ccc2nc(SCCOc3cccc(C)c3)sc2c1	-8%	86*	-1%	i	i	i
COC(=O)c1ccnc(-c2cc(C(=O)NCCc3ccccc3)ccn2)c1	16%	·	·	·	·	·
O=C1NCCSc2c1sc1ccc(O)cc21	-10%	·	·	·	·	·
C/C(=N\N=C(N)N)c1ccc(NC(=O)Nc2ccc(/C(C)=N/N=C(N)N)cc2)cc1	20%	·	·	·	·	·
C[C@@H]1O[C@@H](O[C@H]2[C@H](OC(=O)[C@]34CCC(C)(C)C[C@H]3C3=CCC5[C@@]6(C)C[C@H](O)[C@H](O[C@@H]7O[C@H](CO)[C@@H](O[C@H]8OC[C@](O)(CO)[C@H]8O)[C@H](O)[C@H]7O)[C@@](C)(CO)C6[C@H](O)C[C@@]5(C)[C@]3(C)C[C@H]4O)OC[C@H](O)[C@@H]2O)[C@H](O)[C@H](O)[C@H]1O[C@@H]1OC[C@@H](O)[C@H](O[C@@H]2OC[C@](O)(CO)[C@H]2O)[C@H]1O (some centres undefined)	9%[13.5 µM]	·	·	·	·	·
O=C1Nc2ccc(I)cc2/C1=C/c1cc(Br)c(O)c(Br)c1	28µM*	-23	·	·	·	·
CCc1ccc(NC(=O)CN(c2ccc(OC)cc2)S(=O)(=O)c2c(C)[nH]c(=O)[nH]c2=O)cc1	-1%	-14	8%	i	i	i
Cc1ccc(-n2ncc3c(N(CC(C)C)CC(C)C)ncnc32)c(C)c1	-13%	30	-1%	i	i	i
O=C(NCCc1ccccc1)c1c[nH]c2ccc(S(=O)(=O)Nc3ccccc3F)cc2c1=O	-13%	15	-4%	i	i	i
